In the library only some 19% were active in any assay of this set; here they are far more common.
IL1B secr inh: qHTS for Inhibitors of Inflammasome Signaling: IL-1-beta AlphaLISA Primary Screen; THP-1 LPS/ATP IL-1B secretion, AlphaLISA, 16 h; stronger effect = lower value; activity change, % at 57.5 µM; 360,000 tested, 4.7% active; in the data active means activity change below about -50%; inconclusive means mostly about -30% to -49%
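THP-1 cells pretreated 1 hr with compounds (up to 57.5 uM final), then stimulated with LPS (250 ng/mL final) plus ATP (1.25 mM final); secreted IL-1B measured by AlphaLISA after 16 hr, decreased signal indicating inhibition.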
ELG1 DNA repair: qHTS screen for small molecules that inhibit ELG1-dependent DNA repair in human embryonic kidney (HEK293T) cells expressing luciferase-tagged ELG1; HEK293T ELG1-luciferase reporter, luminescence, 16 h; DNA damage induced by 5-fluorouridine; Potency, µM (doses to about 46.1 µM), inactives show top-dose activity change, negative = inhibition, hits mostly inhibitors; 330,000 tested, 2.3% active; further: potency means the concentration at half of the fitted maximal effect; nearly all actives have a fitted effect of over 55% in size
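Overnight (16 hr) co-exposure of 2,000 cells/well to 5-fluorouridine and compound at 37 °C preceded detection. Luciferase was quantified via ONE-Glo luminescence; loss of signal denotes inhibition.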
HT1080-NT tox: qHTS for induction of synthetic lethality in tumor cells producing 2HG: qHTS for the HT-1080-NT fibrosarcoma cell line. HT-1080-NT fibrosarcoma viability, CellTiter-Glo ATP luminescence, 48 h. Potency, µM (doses to about 46.1 µM), inactives show at the top dose activity, negative = less viability, hits mostly cytotoxic. 360,000 tested, 1.6% active;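 further: NT is the 2HG producing partner of a matched IDH1 knockdown line; potency means the concentration at half of the fitted maximal effect; 0% = DMSO-treated cells and -100% = media-only wells without cells; nearly all actives have a fitted effect of over 55% in size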
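HT-1080-NT fibrosarcoma cells (2HG-overproducing), 750 cells/well in RPMI with 5% FBS, dosed after 2 h and incubated 48 h at 37C. CellTiter-Glo luminescence normalized to DMSO and no-cell wells; concentration-response curves fitted and classed.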
DT40 TDP1 no CPT: qHTS for Inhibitors of human tyrosyl-DNA phosphodiesterase 1 (TDP1): qHTS in cells in absence of CPT | DT40 Tdp1-/- hTDP1 cells, no CPT, ATP luminescence, 48 h | 420,000 tested, 15% active | Potency, µM (titrated, usually from 46.2 µM), inactives show top-dose activity change, negative = growth inhibition, most hits filed as inhibitors; further: potency means the concentration at half of the fitted maximal effect; nearly all actives have a fitted effect of over 55% in size
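Chicken DT40 Tdp1-/- cells complemented with human TDP1, screened without camptothecin (DMSO vehicle only), 400 cells/well. Compounds pin-transferred, cells incubated at 37 °C for at least 48 hr. Growth read as ATP-dependent luminescence (CellTiter-Glo, 30 min at RT).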
TDP1 cell CPT: qHTS for Inhibitors of human tyrosyl-DNA phosphodiesterase 1 (TDP1): qHTS in cells in presence of CPT; chicken DT40 Tdp1-/-;hTDP1 cells + 20 nM CPT, ATP luminescence, 48 h; 420,000 tested, 12% active; Potency, µM (titrated, usually from 46.2 µM), for inactives: at the highest dose activity change, negative = growth inhibition, actives largely listed as inhibitors; further: potency means the concentration at half of the fitted maximal effect; nearly all actives have a fitted effect of over 55% in size
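Chicken DT40 Tdp1-/- cells stably complemented with human TDP1 were seeded at 400 cells/well in medium containing 20 nM camptothecin, exposed to pin-transferred compounds, and grown at 37 °C for at least 48 hr. Viability was read as ATP luminescence.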
HT1080 IDH1KD tx: qHTS for induction of synthetic lethality in tumor cells producing 2HG: qHTS for the HT-1080-IDH1KD cell line; HT-1080 IDH1 knockdown viability, ATP luminescence, 48 h; Potency, µM (doses to about 46.1 µM), for the others: top-dose activity, negative = toxicity, actives largely listed as cytotoxic; 360,000 tested, 2% active;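 further: potency means the concentration at half of the fitted maximal effect; 0% = DMSO wells and -100% = cell-free medium wells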
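In this qHTS, HT-1080 cells depleted of IDH1 are exposed for 48 h at 37 °C to compound titrations. Toxicity is scored from CellTiter-Glo luminescence, with DMSO as full viability and medium alone as none.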
The depositor's hits bear a star; ? = inconclusive; · = not tested or not shown; [ ] = dose if it differs, or a comment. Unless noted, the call rests on the fitted dose curve; in most records, active means well fitted curve in the direction sought with a large enough effect; inconclusive means small, poorly fitted or top-dose-only effect, or another doubt; inactive means no such curve, though single readings can be large; an effect the other way counts as inactive or inconclusive. Unless noted, on the % scale 0 is the no-effect control and ±100 the full control effect.

SMILES	IL1B secr inh	ELG1 DNA repair	HT1080-NT tox	DT40 TDP1 no CPT	TDP1 cell CPT	HT1080 IDH1KD tx
N#Cc1cc([N+](=O)[O-])ccc1NC(=O)COC(=O)C1CCC(=O)N1 (stereo unspecified)	-5.6	0.0%	14.7%	0.5%	6.3%	17.7%
Nc1n[nH]c(C2CC2)c1N=Nc1ccc(Cl)cc1	-13.7	-1.9%	21.8%	-10.8%	-2.7%	6.6%
CC1CC(C)CN(C(=O)C(NS(=O)(=O)c2ccc(Br)s2)c2ccccc2)C1 (stereo unspecified)	2.4	-14.9%	-25.8%	14.6µM*	18.4µM*	?
COc1cccc(C(C)(O)c2nc(-c3ccc(C)c(C)c3)cs2)c1 (stereo unspecified)	16.8	·	-27.7%	?	?	?
COc1cccc(/C=N/NC(=O)c2c(C)nc3ccc(Br)cn23)c1O	187.5	2.06µM*	?	3.26µM*	4.61µM*	?
CC(Oc1ccc(F)cc1)C(=O)Nc1ccccc1C(=O)N1CCCCC1 (stereo unspecified)	10.6	-31.4%	1.1%[9.24 µM]	?	14.6µM*	-7.9%
Cc1cc(F)ccc1S(=O)(=O)Nc1ccccc1C(=O)Nc1ccccc1-c1nc2ccccc2[nH]1	-78.7*	?	?	7.31µM*	5.8µM*	?
COc1ccccc1C(=O)Nc1nc2ccc(S(=O)(=O)N3CCCC3)cc2s1	·	·	·	-25.0%	-2.0%	·
C=CC1(C)CN(Cc2ccco2)S(=O)(=O)c2c(F)cccc2O1 (stereo unspecified)	-1.7	·	13.7%	?	18.4µM*	9.8%
O=C(CC1C(=O)N(c2ccccc2)C(=O)N1C1CCCCC1)Nc1ccccc1 (stereo unspecified)	9.1	15.1%	1.6%	1.9%	-6.9%	3.2%
CN(C)CCCNC(=S)N(CCN(C)C)Cc1cc2cc3c(cc2[nH]c1=O)OCCO3	0.4	-16.7%	10.2%	-2.1%	23.2%	4.4%
CC(=O)Nc1cccc(C(=O)/C=C/c2ccc[nH]2)c1	-22.6	?	0.9%	?	?	11.4%
CCOc1nc(OCC)c2[nH]c(C(=O)O)c(Br)c2n1	34.6	·	10.4%	-2.0%	-3.9%	11.7%
COc1ccc(NC(=O)c2cc3c(-c4ccccc4F)nn(C)c3s2)c(OC)c1	·	·	·	10.3µM*	10.3µM*	·
CCOc1ccc(CN(C)CC(O)COC(c2ccc(OC)cc2)c2ccc(OC)cc2)cc1 (stereo unspecified)	-58.7*	?	16.4µM*	18.4µM*	?	?
O=C(CSc1n[nH]c(-c2ccccc2Cl)n1)NCc1ccc(F)cc1	·	·	·	?	-29.5%	·
Clc1cccc(CNc2ccn3nc(-c4ccccc4Cl)cc3n2)c1	-73.4*	·	?	?	?	?
CCOC(=O)CNC(c1ccccc1)c1cc(Br)ccc1NC(=O)c1ccc(Cl)cc1 (stereo unspecified)	·	·	·	6.51µM*	10.3µM*	·
O=C(NCc1cccc(C(F)(F)F)c1)c1c[nH]c(=O)s1	15.5	·	-4.4%	-24.0%	-5.2%	-18.1%
CC1(c2ccc(Cl)cc2Cl)OCC(Cn2ccnc2)O1 (stereo unspecified)	4.4	?	?	23.1µM*	20.6µM*	?
COc1ccc(CC(=O)Nc2ccccc2Oc2ccccc2)cc1	·	2.2%	·	·	·	·
Cc1ccccc1OCC(=O)N(Cc1nc(-c2ccccc2)no1)C(C)C	?	-12.6%	?	?	?	-4.9%[9.24 µM]
Cc1cc(C)nc(Nc2nc3ccccc3[nH]2)n1	27.2	?	13.2%	-15.4%	0.7%	1.0%
Cc1ccc(NC(=O)CS(=O)CC(=O)Nc2ccc(N3CCOCC3)cc2)cc1Cl (stereo unspecified)	-6.8	?	?	29.1µM*	20.6µM*	-24.5%
CCC(=O)N1CCc2cc(OC)c(OC)cc2C1COc1ccc2c(C)cc(=O)oc2c1 (stereo unspecified)	·	·	·	-26.4%	-4.1%	·
SMILES	IL1B secr inh	ELG1 DNA repair	HT1080-NT tox	DT40 TDP1 no CPT	TDP1 cell CPT	HT1080 IDH1KD tx
COCCNC(=O)c1[nH]c(C(F)(F)F)nc1-c1ccccc1	8.2	·	3.0%	3.7%	-1.0%	3.0%
COc1ccc2c(CN3CCCCCCC3)cc(=O)oc2c1	47.6	·	1.1%	?	?	-12.4%
Nc1nc(CCOc2ccc(F)cc2)cs1	-4.7	?	15.5%	-5.8%	3.0%	-1.3%
COc1ccc(-c2csc(NC(=O)CSC(C)C(=O)Nc3cc(C)on3)n2)cc1OC (stereo unspecified)	16.2	?	1.6%	10.3µM*	18.4µM*	5.0%
CCN(CC(=O)NC(C)C)C(=O)c1ccc(S(=O)(=O)N(C)c2ccccc2OC)cc1	10.9	15.8%	8.1%	14.6µM*	?	-12.6%
CCCN(CC(=O)Nc1cc(Cl)ccc1Cl)C(=O)/C=C/c1ccco1	-2.1	-19.3%	4.6%	?	-7.9%	1.8%
CC(=O)c1ccc(NC(=O)c2ccn(C(=O)OCC(C)C)n2)cc1	-5.4	?	-6.9%	?	-11.8%	-10.3%
C/C(=N\Nc1cccc2cccnc12)c1ccccc1O	4.9	?	3.3%	-20.3%	-24.3%	-2.0%
Cc1cc(Cl)ccc1OCC(=O)NCCOc1nc(N2CCCCC2)nc(N2CCOCC2)n1	0.6	-5.0%	4.6%	6.51µM*	7.31µM*	0.6%
S=C1NC[C@H](Cc2ccccc2)N1CCCCC1CCCCC1	-0.7	0.0%	?	25.9µM*	?	-16.9%
COc1ccc2[nH]c(C)c(CCNS(=O)(=O)c3cc(F)ccc3OC)c2c1	·	·	·	-27.7%	3.5%	·
Cc1cc(Cl)ccc1OCCCC(=O)NCCN1C(=O)S/C(=C\c2cccnc2)C1=O	-53.5*	?	-28.2%	16.4µM*	?	?
Nc1nc2ccccc2n1CCOc1ccc(F)cc1	-51.0*	-25.1%	?	23.1µM*	?	?

Assay outcomes (PubChem)
